This is part of a sample that, as a whole, favours compounds with a hit. Of some 83,000 tested, about 20% had one in any assay.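 Negative percent growth values reflect cell death: -40 means 40% of the cells present at the start died, and -100 means all died.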 Calls of active or inactive are those of the source. Rule for the calls: active = growth percent below 10; inactive = the rest.
Key:
Assay in all cases: NCI-60 one-dose screen, 48 h (100 = growth as untreated, 0 = no growth, -100 = all killed)
Settings in all cases: 10 µM unless noted
[1] = system: DU-145 prostate
[2] = system: K-562 leukemia
[3] = system: MALME-3M melanoma
[4] = system: MDA-MB-231 breast
[5] = system: RXF 393 renal
[6] = system: SF-268 CNS
[7] = system: SF-295 CNS
[8] = system: SF-539 CNS
[9] = system: UACC-257 melanoma
[10] = system: M14 melanoma
[11] = system: HT29 colon
[12] = system: SNB-75 CNS
[13] = system: SNB-19 CNS
[14] = system: U251 CNS
[15] = system: PC-3 prostate
[16] = system: SK-MEL-5 melanoma
[17] = system: UACC-62 melanoma
[18] = system: LOX IMVI melanoma
[19] = system: SK-MEL-28 melanoma
[20] = system: HCT-15 colon

Measured: growth

c1ccc(Nc2ncc3c(n2)-c2cccn2CC3)cc1
inactive: [1] 99.4% | [2] 96.6% | [3] 95.1% | [4] 80.8% | [5] 97.8% | [6] 85.8% | [7] 99.2% | [8] 87.1% | [9] 124% | [10] 91.7% | [11] 114% | [12] 83.3% | [13] 103% | [14] 93.7% | [15] 81.3% | [16] 67% | [17] 80.1% | [18] 92.4% | [19] 107%

CCCCCCCCCCN1CC2CCCCC2C1 (stereo unspecified)
inactive: [1] 69% | [2] 24.4% | [3] 108% | [4] 34.1% | [5] 77.7% | [6] 72.2% | [7] 85.1% | [8] 85.1% | [9] 87.2% | [10] 73.3% | [11] 19.8% | [12] 66.3% | [13] 79.7% | [14] 53.4% | [15] 48.4% | [16] 49% | [17] 89.4% | [18] 47.1% | [19] 90.6%

CCCCCCNc1nc(N2CCOCC2)c2[nH]c(NCCCCCC)nc2n1
active: [1] -88.1% | [2] -52.4% | [3] -62.2% | [4] -94.4% | [5] -84.9% | [6] -92.8% | [7] -61.8% | [8] -94.4% | [9] -95.4% | [10] -98% | [20] -74.6% | [12] -95.1% | [13] -92.7% | [14] -93.4% | [15] -21.2% | [16] -90.6% | [17] -97.4% | [18] -100% | [19] -94.4%

COc1cc2c(c(OC)c1OC)C(=O)CC(c1cccc(C(=O)Nc3cccc(Br)c3)c1)O2 (stereo unspecified)
inactive: [1] 87% | [2] 49.8% | [3] 85% | [4] 63.7% | [5] 88.8% | [6] 73.6% | [7] 86.7% | [8] 86.8% | [9] 76.8% | [10] 73.1% | [11] 82.3% | [12] 75.4% | [13] 76.4% | [14] 81.8% | [15] 59.1% | [16] 72.9% | [17] 58.4% | [18] 90% | [19] 91.9%

Source: PubChem BioAssay (NCI)
